About 2,100 (0.66%) of roughly 320,000 compounds were called active. Not shown: some 53% with an inconclusive outcome. Calls follow the shape of the dose curve; as a rule, active = well fitted inhibition curve with a large enough effect in the signal ratio, with a control signal flat (not every such curve was filed as active); inconclusive = small, poorly fitted or top-dose-only effect, or effect the other way, or a change in a side signal; inactive = flat fitted curve, though single readings scatter; the % refers to the signal ratio. Only a selection was taken, and actives are over-represented in it overall.

The record followed here is PubChem BioAssay AID2685 (National Center for Advancing Translational Sciences (NCATS), 2010).
Potency is read from the fitted curve at half-maximal effect.

A short description of the assay: qHTS Assay for Lipid Storage Modulators in Drosophila S3 Cells.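 As to cell number change: cells counted by Cell Tracker Red CMTPX staining in the red channel.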 As to lipid storage change, negative = inhibition: % is scaled to controls: 0 for no effect and ±100 for the full control effect. The conditions noted are these: BODIPY lipid droplet fluorescence, 18-24 h, cells fed with added oleic acid; cell number change: measured here: cell count max response; series mostly up to 46.1 µM. The method in brief:
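Drosophila S3 cells got compounds at several concentrations plus oleic acid (400 uM solution). Laser-scanning cytometry with 488 nm excitation read lipid droplets at 500-530 nm and cells at 575-640 nm. Percent activity was relative to 20 uM Triacsin C.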
Background: qHTS replaces the single test concentration by a dilution series.
As for `COc1ccc(-n2c(/C=C(\C)O)nc(=O)c3c(C)cc(C)nc32)cc1`, the Potency entry was “inactive”.

For `COc1ccc(NC(=O)CN2CCCN(S(=O)(=O)c3ccc(F)cc3)CC2)c(OC)c1`, the Potency entry is “inactive” and the cell number change worked out at 0.557%.

Consider `C=CCn1c(SC(F)F)nc2scc(-c3ccco3)c2c1=O`, for which the Potency was 0.058 µM (active) and the cell number change was 0.451%.

Turning to `O=C1NC(N2CCOCC2)=N/C1=C/c1ccc2c(c1)OCO2`, the Potency result was “inactive”.

Consider `CCOC(=O)C1CCCN(CCC(=O)Nc2ccc(C)c(C)c2)C1` (stereo not drawn), for which the Potency entry is “inactive” and the cell number change was 17%.

For `Cc1ccc(S(=O)(=O)Cc2ccc([N+](=O)[O-])cc2)cc1`, the Potency entry is “inactive” and the cell number change is -6.56%.

As for `O=C(OCc1cc(Cl)ccc1OC(F)F)c1cncc(Br)c1`, the Potency result is “inactive”.

Take `COCc1c(C(=O)N/N=C/c2cccc3ccccc23)nnn1-c1nonc1N`: the Potency result was “inactive” and the cell number change was 13.5%.

In the case of `CC(OC(=O)Cc1n[nH]c(=O)c2ccccc12)C(=O)Nc1ccc(F)cc1` (stereo not drawn), the cell number change was -13.8% and the outcome is “inactive [at 0.0737 µM]”.

For `CCn1cc(/C=N/O)c(C)n1`, the Potency result was “inactive” and the cell number change was 7.41%.

`O=C1C(Cl)=C(Nc2ccc3cn[nH]c3c2)C(=O)c2ccccc21`: the Potency is 5.8 µM (active) and the cell number change amounted to -29.2%.

Take `Nc1ncc(Br)cc1S(=O)(=O)NC1CCCCC1`: the Potency entry was “inactive” and the cell number change was 6.11%.

Consider `CC(Oc1ccc2c3c(c(=O)oc2c1)CCC3)C(=O)NCc1ccccn1` (stereo not drawn), for which the Potency result is “inactive” and the cell number change stood at 1.9%.

For the compound `Nn1cc(-c2ccccc2)nc1SCC(=O)NCC(F)(F)F`, the Potency entry was “inactive”.

Regarding `COc1ccc(COC(=O)C2CC(=O)N(Cc3ccc(C)cc3)C2)cc1` (stereo not drawn), the cell number change came to -16.1% and the outcome is “inactive [at 0.369 µM]”.

Take `COc1cc(/C=N/NC(=O)c2ccc(CN3c4cccc5cccc(c45)S3(=O)=O)cc2)cc(OC)c1O`: the Potency result is “inactive” and the cell number change is -26.4%.

`COc1ccc(S(=O)(=O)c2c(O)c3ccc(C(=O)Nc4ccc(F)cc4)cc3[nH]c2=O)cc1`: the Potency result is “inactive” and the cell number change is -7.08%.

Turning to `CCCCCn1cnnc1SCC(=O)c1ccc2c(c1)OCO2`, the Potency entry is “inactive” and the cell number change turned out to be -4.15%.

With `CCOc1ccccc1OCC(=O)Oc1ccc(C)c(C)c1`, the Potency entry is “inactive” and the cell number change came to 18.7%.

In the case of `CC(=O)Nc1ccc(Nc2nc(C)cc(C)n2)cc1`, the Potency result was “inactive” and the cell number change was 7.77%.

In the case of `COc1cc(S(=O)(=O)N(C)C)ccc1F`, the Potency result was “inactive” and the cell number change came out at -10.1%.

For `CNC(=O)c1ccc(OC2CSC2)cc1`, the Potency is 16.4 µM (active) and the cell number change was -3.88%.

On to `O=C(/C=C\c1ccc2c(c1)OCO2)CC1(O)C(=O)Nc2ccccc21` (stereo not drawn), for which the Potency result was “inactive” and the cell number change turned out to be 10.9%.

As to `COc1ccc(C(C(=O)NCC2CCCO2)N(Cc2cccs2)C(=O)c2snc(C(N)=O)c2N)cc1OC` (stereo not drawn), the Potency result is “inactive” and the cell number change stood at 25.6%.

Turning to `O=C(O)c1cccc(Nc2ncnc3ccc(Br)cc23)c1`, the Potency entry was “inactive” and the cell number change turned out to be -2.61%.

Take `COc1ccc(CN2CC(C(=O)NCC3CCCO3)CC2=O)cc1` (stereo not drawn): the Potency result was “inactive” and the cell number change was 14%.

For `Cc1csc(Sc2ccc([N+](=O)[O-])cc2C(=O)OCC(=O)NC(=O)NC(C)(C)C)n1`, the Potency entry is “inactive”.

As to `Cc1cnc(C(=O)OCC(=O)NCCCc2ccccc2)cn1`, the Potency was 5.17 µM (active) and the cell number change is -37.4%.

For `C#CCOc1ccc(C2C3=C(CC(C)(C)CC3=O)N(CC(=O)O)C3=C2C(=O)CC(C)(C)C3)cc1OC`, the Potency is 10.3 µM (active) and the cell number change was -7.42%.

Regarding `FC(F)(F)c1ccnc(N2CCN(Cc3cnc(-c4ccccc4)[nH]3)CC2)c1`, the Potency result is “inactive” and the cell number change worked out at 15%.

In the case of `OC(COc1ccc(C2C=CCC2)cc1)CN1CCCCC1` (stereo not drawn), the Potency was 0.731 µM (active) and the cell number change was 1.19%.

Take `N=c1c(S(=O)(=O)c2ccc(Br)cc2)cc2c(=O)n3ccccc3nc2n1C1CCCCC1`: the Potency entry is “inactive” and the cell number change worked out at 2.36%.

For the compound `CCN(CC)C1CCS(=O)(=O)C1` (stereo not drawn), the Potency entry was “inactive” and the cell number change came out at 22.1%.

For `OCC(O)C(O)C(O)C(O)C1NCCS1` (stereo not drawn), the Potency entry was “inactive” and the cell number change was determined as 16.2%.

In the case of `O=S(=O)(c1ccc(OCc2ccc(Br)cc2)cc1)N1CCOCC1`, the Potency entry is “inactive” and the cell number change was -10.6%.

In the case of `COc1ccc(NC(=O)CN2CCC(C(=O)c3ccc(F)cc3)CC2)c(OC)c1`, the Potency entry is “inactive” and the cell number change is -0.87%.

For the compound `O=C(c1ccc(CS(=O)c2cccc(Cl)c2)o1)N1CCOCC1` (stereo not drawn), the Potency result is “inactive” and the cell number change is -42.8%.

With `CCOc1ccc(NC(=O)[C@@H](NC(=O)c2ccco2)C(C)C)cc1`, the Potency entry was “inactive” and the cell number change is 4.17%.

As to `COc1ccccc1N(CCC#N)C(=O)CSc1nc(-c2ccccc2)cn1N`, the Potency result is “inactive” and the cell number change was -6.12%.

For the compound `COC(=O)c1ccc(NC(=O)CSc2nc3[nH]ncc3c(=O)[nH]2)cc1`, the lipid storage change, negative = inhibition was -11.4% [at 0.0737 µM] (inactive).

As to `CCCOc1cccc(C2/C(=C(/O)c3ccncc3)C(=O)C(=O)N2CCCN(C)C)c1` (stereo not drawn), the Potency entry is “inactive” and the cell number change is -3.79%.

Consider `CCSCCc1nnc(NC(=O)Nc2cccc(C(F)(F)F)c2)s1`, for which the Potency is 20.6 µM (active) and the cell number change was -21.6%.

In the case of `CC(=O)N1CCN(c2ccc(NC(=O)c3ccc(N4CCCC4)c([N+](=O)[O-])c3)cc2Cl)CC1`, the Potency result is “inactive”.

On to `Cn1c(SCc2ccc(Br)cc2)nc2ccccc2c1=O`, for which the Potency result was “inactive” and the cell number change was found to be -15.2%.

As to `O=[N+]([O-])c1ccc2c(c1)c1ccccc1n2CCO`, the Potency entry was “inactive” and the cell number change is 0.129%.

For `O=C(NC(=S)NNC(=O)c1ccco1)c1ccc(F)cc1`, the Potency is 18.4 µM (active) and the cell number change was 4.58%.

In the case of `COc1cccc(NC(=O)c2ccc(CN3CCc4ccccc4C3)cc2)c1`, the Potency result is “inactive” and the cell number change stood at 26.4%.

Consider `CCCNS(=O)(=O)c1cccc(C(=O)OCc2cc(=O)oc3cc(OC)ccc23)c1`, for which the Potency was 0.326 µM (active) and the cell number change is 20.2%.

Take `Cc1ccc(OCc2nnc(SCC(=O)NC3CCCCC3)n2C)cc1`: the Potency entry is “inactive” and the cell number change is 20.5%.

Turning to `Cc1nc(=O)c(-c2ccccc2)c(C)n1-c1ccc(O)cc1`, the Potency entry was “inactive” and the cell number change was 0.899%.
